From PubChem BioAssay
Only some compounds are listed: those with a hit (about 12% of all), similar ones and a draw of the others.
Sfp inh = qHTS Assay for Inhibitors of Bacillus subtilis Sfp phosphopantetheinyl transferase (PPTase); hit rate 3.5% among 310,000; Biochemical Sfp PPTase activity, qHTS; AID 1490, 2009; Potency, µM, without a hit: largest response in the series, negative = inhibition, usual class: inhibitors; 4'-phosphopantetheinyl transferase ffp (Bacillus subtilis), Q9F4F7;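 also: the enzyme is Sfp with the accession as filed and its product quenches rhodamine fluorescence; 0% = enzyme reaction without inhibitor and -100% = no enzyme wells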
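With Hepes-Na pH 7.6 buffer containing 10 mM MgCl2, Sfp (15 nM) modified BHQ-2-YbbR (12.5 uM) using rhodamine-CoA (5 uM). Two reads 30 minutes apart at 525/598 nm yielded each well's rate.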
PLK1 PBD block = qHTS for Inhibitors of PLK1-PDB (polo-like kinase 1 - polo-box domain): Primary Screen | Serine/threonine-protein kinase PLK1 (Homo sapiens), P53350 | AID 720504, 2013 | Plk1 PBD binding of FITC phosphopeptide, fluorescence polarization | Potency, µM, inactives show max response, negative = inhibition, most hits filed as inhibitors | hit rate 2.8% among 360,000; also: series mostly up to about 57 µM; % is scaled to controls: 0 for no effect and ±100 for the full control effect; nearly all actives have a fitted effect of over 65% in size
Target sequence (P53350 whole entry, looked up, the tested form may be a part): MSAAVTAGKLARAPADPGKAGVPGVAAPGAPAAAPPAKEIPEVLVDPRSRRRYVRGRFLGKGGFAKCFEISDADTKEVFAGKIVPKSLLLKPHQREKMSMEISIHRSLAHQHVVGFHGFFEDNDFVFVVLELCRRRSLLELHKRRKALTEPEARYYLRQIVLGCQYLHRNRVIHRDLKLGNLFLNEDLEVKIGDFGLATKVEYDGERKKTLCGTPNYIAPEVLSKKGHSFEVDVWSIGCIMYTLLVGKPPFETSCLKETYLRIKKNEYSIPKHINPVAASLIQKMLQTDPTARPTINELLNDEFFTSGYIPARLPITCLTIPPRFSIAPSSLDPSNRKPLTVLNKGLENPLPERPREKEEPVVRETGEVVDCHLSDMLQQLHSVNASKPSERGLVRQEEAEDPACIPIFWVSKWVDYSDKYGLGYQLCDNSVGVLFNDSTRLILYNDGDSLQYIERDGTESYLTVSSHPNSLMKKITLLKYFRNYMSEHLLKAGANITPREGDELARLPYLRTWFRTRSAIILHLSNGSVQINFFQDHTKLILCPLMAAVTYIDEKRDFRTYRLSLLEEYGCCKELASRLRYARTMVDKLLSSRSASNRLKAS
JMJD2A Tudor = qHTS Assay for Inhibitors of JMJD2A-Tudor Domain; hit rate 4.4% among 390,000; Lysine-specific demethylase 4A (Homo sapiens), O75164; AlphaScreen JMJD2A-Tudor / H3K4me3 peptide binding; AID 504339, 2011; Potency, µM (highest dose often 114 µM), inactives show top-dose activity change, negative = inhibition, most hits filed as inhibitors; also: % is scaled to controls: 0 for no effect and ±100 for the full control effect; nearly all actives have a fitted effect of over 50% in size
G9a inh = qHTS Assay for Inhibitors of Histone Lysine Methyltransferase G9a. Histone-lysine N-methyltransferase EHMT2 (Homo sapiens), Q96KQ7. G9a H3K9 monomethylation, AlphaScreen, 2 h. Potency, µM (top dose mostly 102 µM), for inactives: top-dose activity, negative = inhibition, usual class: inhibitors. hit rate 8.8% among 350,000. AID 504332, 2011; also: % is scaled to controls: 0 for no effect and ±100 for the full control effect; nearly all actives have a fitted effect of over 75% in size
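Readings reflect AlphaScreen signal from monomethyl-H3K9 antibody detection. HMT at 20 nM; substrate b-H3K9 500 nM; cofactor SAM 20 uM; 2 h RT reaction; compounds tested as titrations in qHTS with 15 min preincubation.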
HP1b binding inh = HTS for Inhibitors of HP1-beta Chromodomain Interactions with Methylated Histone Tails. Chromobox protein homolog 1 (Homo sapiens), P83916. AlphaScreen HP1-beta / biotin-H3K9me3 peptide binding. Potency, µM (highest dose often 114 µM), for the others: at the top dose activity change, negative = inhibition, usual class: inhibitors. hit rate 0.56% among 390,000. AID 540317, 2011; also: nearly all actives have a fitted effect of over 70% in size
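HP1-beta protein (50 nM final) preincubated 30 min at room temperature with biotinylated H3(1-18)K9me3 peptide (50 nM) in PBS pH 7.4, 0.01% Tween-20, then compound added for 30 min. AlphaScreen streptavidin donor/nickel chelate acceptor beads (10 ug/mL final), 30 min dark, luminescence read.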
BAZ2B inh = qHTS Assay for Inhibitors of BAZ2B. Bromodomain adjacent to zinc finger domain protein 2B (Homo sapiens), Q9UIF8. AlphaScreen BAZ2B-H3K14Ac peptide displacement. Potency, µM (doses to about 114 µM), inactives show at the top dose activity change, negative = inhibition, actives largely listed as inhibitors. hit rate 4.4% among 360,000. AID 504333, 2011; also: % is scaled to controls: 0 for no effect and ±100 for the full control effect; nearly all actives have a fitted effect of over 60% in size
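Inhibition is scored as reduced AlphaScreen emission. The BAZ2B/b-H3(5-23)K14Ac complex (50 nM each) in PBS pH 7.4, 0.01% Tween-20 meets compound (up to 110 uM) for 30 min at RT before bead addition.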
Starred values were filed as active, the others as inactive; ? = inconclusive; · = no result given; [ ] = dose if it differs, or a comment. Calls follow the shape of the dose curve; as a rule, active = well fitted curve in the direction sought with a large enough effect; inconclusive = small, poorly fitted or top-dose-only effect, or another doubt; inactive = no such curve, though single readings can be large; an effect the other way counts as inactive or inconclusive. Potency is read from the fitted curve at half-maximal effect.

SMILES	Sfp inh	PLK1 PBD block	JMJD2A Tudor	G9a inh	HP1b binding inh	BAZ2B inh
CC(OC(=O)c1ccncc1)C(=O)Nc1cccc([N+](=O)[O-])c1 (configuration not stated)	0%	-7%	-8%	?	24%	-5%
CC1=C(C(=O)OCc2ccccc2)C(c2ccc(N(C)C)cc2)NC(=O)N1 (configuration not stated)	2%	1%	?	10µM*	-24%	?
Cc1ccc(NC(=S)NCCc2ccccc2)nc1	-9%	-2%	-20%	1.6µM*	22%	-32%
CCN(CC)CCCNc1nc2ccccc2c2nc(-c3ccncc3)nn12	12%	?	-24%	5%	14%[57 µM]	-12%
CC(C)c1nnc(NC(=O)C2CCN(C(=O)C(C)(C)C)CC2)s1	·	·	0%	·	-2%	·
Cc1nc2[nH]onc2c2nccc(=O)c12	0%	-10%	-6%	14µM*	29%	-1%
C[N+]1(C)CCC[C@H]1C(=O)[O-]	3%	·	·	11%[21.5 µM]	·	·
COc1ccccc1CN1CC(C(=O)N(C)CCc2ccccn2)CCC1=O (configuration not stated)	·	-1%	·	·	·	·
Cc1ccc(C(=O)NCC(=O)OCC(=O)c2cc(C)n(Cc3ccco3)c2C)cc1	10%	-5%	?	45µM*	?	?
CCOC(=O)C1=CCN(S(=O)(=O)c2ccccc2Br)C1c1cccc(C)c1 (configuration not stated)	·	0%	·	·	·	·
CC1(c2ccccc2)CC(C)(C)N2C(=O)C(=O)c3cccc1c32 (configuration not stated)	?	0%	?	?	-33%	28µM*
Cc1ccc(C)c(N2CCN(C(=O)c3cc4c(C)nc5ccccc5c4o3)CC2)c1	?	4%	?	?	-10%[57 µM]	?
C/C(=N\NC(=O)C1CC1)c1cccs1	24%	-12%	3%	6%	29%	-4%
O=C1CCCc2cc(S(=O)(=O)N3CCCC(C(=O)NCc4ccccc4Cl)C3)ccc2N1 (configuration not stated)	·	·	-9%	-12%[59 µM]	16%	9%[57.1 µM]
CC(=O)c1cccc(NC(=O)CSc2ncc3c(n2)-c2cc(Cl)ccc2N(Cc2ccccc2)S3(=O)=O)c1	·	·	-10%	-5%[59 µM]	9%	5%
CCOC(=O)c1c(CN2CCN(C)CC2)oc2ccc(O)cc12	0%	1%	-20%	50µM*	31%	?
Cc1ncc([N+](=O)[O-])n1C[C@H](O)CCl	9%	·	·	-2%[5.15 µM]	·	·
CC(C)NC(=O)N(C)C[C@H]1Oc2ccc(NS(=O)(=O)c3cn(C)cn3)cc2C(=O)N([C@H](C)CO)C[C@@H]1C	·	-15%	40µM*	·	-22%	·
COc1cc(C(=O)CSc2nncn2C)cc(OC)c1OC	?	-6%	-14%	40µM*	42%	?
CCN1C(=O)/C(=C/c2cn(-c3ccccc3)nc2-c2cccnc2)SC1=S	·	19%	-26%	·	1%	·
CC(C)(C)C1CCc2nc(NC(=O)Cc3ccccc3)sc2C1 (configuration not stated)	·	·	-1%	-9%[59 µM]	34%	7%
COc1cccc(C(=O)NCCS(=O)(=O)NCCc2ccccc2)c1	·	-7%	-3%	45µM*	23%	6%
O=C(N/N=C/c1sc(=O)n(-c2ccccc2)c1Cl)c1ccncc1	-17%	-4%	-15%	50µM*	14%	0%
O=C(Nc1nc(-c2ccccn2)cs1)c1ccc(Br)s1	12%	-3%	?	50µM*	23%	35µM*
C=Cc1ccc(N=Cc2c(O)ccc3ccccc23)cc1	-15%	-11%	?	1.6µM*	59%	6%
SMILES	Sfp inh	PLK1 PBD block	JMJD2A Tudor	G9a inh	HP1b binding inh	BAZ2B inh
Clc1cc2c(c(Cn3cnc4ccccc43)c1)OCOC2	19%	-7%	-15%	2%[59 µM]	26%	5%
COc1ccccc1NC(=O)C1CC(C)OC1=O (configuration not stated)	·	-18%	-11%	·	0%	·
CCOC(=O)N1CCN(c2c(NCCN(C)Cc3ccccc3)c(=O)c2=O)CC1	7%	6%	-7%	56µM*	37%	-3%
CCOc1ccc(N2CC(C(=O)Nc3ccc(S(=O)(=O)N4CCCCC4)cc3)CC2=O)cc1 (configuration not stated)	·	4%	-24%	40µM*	8%	7%
CCCC(=O)Nc1ccc(N2CCOCC2)cc1	-12%	-17%	-12%[11.4 µM]	-31%[12.7 µM]	26%	8%
CN(C)CCCn1c2c(c(SCC(=O)Nc3cccc4ccccc34)nc1=O)CCCC2	·	-2%	-5%	40µM*	19%	3%
Cc1ccc(NC(=O)c2cc(S(=O)(=O)N(C)C3CCCCC3)ccc2F)cc1C	·	·	-5%	11%[59 µM]	36%	9%
O=C(O)c1ccc(NC(=O)c2cc(S(=O)(=O)N3CCCCC3)c(Cl)cc2Cl)cc1	·	·	-3%	-14%[59 µM]	12%	-4%
Cc1cc(NC(=O)Cn2c(=O)n(Cc3ccccc3)c(=O)c3ccccc32)no1	25µM*	-2%	-23%	8%[2.33 µM]	14%	5%
COc1cc(C(=S)N2CCOCC2)cc(OC)c1OS(=O)(=O)c1ccc(C)cc1	56µM*	?	-30%	28µM*	-11%	?
O=C(CSc1ccsc1[N+](=O)[O-])N1CCN(c2ccc(Cl)cc2)CC1	-4%	?	?	50µM*	-16%	?
COC(=O)c1c(NC(=O)c2cccc([N+](=O)[O-])c2)sc(C(N)=O)c1C	45µM*	?	-19%	·	-16%	-14%
CCOC(=O)OCC1OC(CCc2ccccc2)CCC1Oc1ccc(OC)cc1 (configuration not stated)	13%	·	·	·	·	·
C[C@@H](C[C@H](N)C(=O)O)C(=O)O	79µM*	·	·	·	·	·
CCc1cc(=O)n2[nH]c(-c3ccccc3)c(-c3ccccc3)c2n1	3%	-10%	-9%	16%	38%	12%
CCOC(=O)C1(CC2CCCCO2)CCN(C(=O)Nc2ccc(SC)cc2)CC1 (configuration not stated)	15%	-10%	-32%	7%	18%	-16%
S=C(c1ccc(N2CCOCC2)cc1)N1CCCCC1	22%	-15%	-6%	-5%[59 µM]	9%	7%
CC(=O)N1CCC2(CCN(Cc3ccc(C#N)cc3)CC2)CC1	9%	·	·	-1%[12.7 µM]	·	·
CC(=O)C(Sc1ccc2nnc(-c3ccc(C)cc3)n2n1)C(C)=O	-14%	0%	?	32µM*	22%	-2%
